Records with an inconclusive call do not appear. The source made the active and inactive calls. Calls come from the whole dose curve; as a rule, active = well fitted inhibition curve with a large enough effect; inconclusive = small, poorly fitted or top-dose-only effect, or effect the other way; inactive = flat fitted curve, though single readings scatter.

ATP-dependent 6-phosphofructokinase (Trypanosoma brucei brucei), sequence (O15648 whole entry, looked up): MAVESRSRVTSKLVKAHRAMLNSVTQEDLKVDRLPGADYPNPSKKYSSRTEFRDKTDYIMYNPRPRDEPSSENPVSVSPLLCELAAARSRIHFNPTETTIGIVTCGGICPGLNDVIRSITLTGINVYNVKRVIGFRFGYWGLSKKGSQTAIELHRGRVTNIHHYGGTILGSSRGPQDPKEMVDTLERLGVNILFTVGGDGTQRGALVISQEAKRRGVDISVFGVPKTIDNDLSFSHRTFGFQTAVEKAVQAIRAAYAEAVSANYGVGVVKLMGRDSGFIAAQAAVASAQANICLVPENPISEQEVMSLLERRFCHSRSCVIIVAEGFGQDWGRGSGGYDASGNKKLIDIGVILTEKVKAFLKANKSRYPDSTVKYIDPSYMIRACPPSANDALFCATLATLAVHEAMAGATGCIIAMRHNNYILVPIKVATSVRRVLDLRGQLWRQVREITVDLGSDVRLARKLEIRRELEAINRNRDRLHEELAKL

The assay addresses ATP-dependent 6-phosphofructokinase (Trypanosoma brucei brucei) (UniProt O15648). The assay is described as follows: qHTS Assay to Find Inhibitors of T. brucei phosphofructokinase: hit validation (AID 492961).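 Note: luminescence reports ADP formed as PFK phosphorylates fructose-6-phosphate with ATP.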 Conditions: T. brucei PFK, ADP-Glo luminescence; series mostly up to 51.4 µM. The text has this: NIH Molecular Libraries Probe Production Network [MLPCN] NIH Chemical Genomics Center [NCGC] Grant: 1 R03 MH092153-01 PI Name: Malcolm Walkinshaw, University of Edinburgh NCGC Assay Overview: Various species of the protozoan family Trypanosomatidae are responsible for a range of serious human diseases in tropical and subtropical areas of the world. […] Many of the disorders caused by trypanosomatids are fatal if left untreated, but most currently used drugs are inefficient and toxic. […] Oxidative metabolism involving the mitochondrial tricarboxylic acid cycle and oxidative phosphorylation are repressed in these parasites, and recent RNA interference (RNAi) experiments have shown that even partial depletion of certain individual glycolytic enzymes can lead to the death of cultured parasites. One such glycolytic enzyme, phosphofructokinase (PFK), catalyzes the formation of fructose-1,6-bisphosphate (F1,6BP) and ADP from fructose-6-phosphate (F6P) and ATP, and in many metabolic circumstances makes an important contribution to the control of flux through the glycolytic pathway. As a specific glycolytic target, PFK is particularly attractive as it catalyzes the first irreversible step in glycolysis, and structural and kinetic studies have shown very substantial and essential differences from corresponding host enzymes, allowing for the discovery of parasite-selective inhibitors. The goal of this screen is to find small-molecule inhibitors of T. brucei PFK using a biochemical assay that measures PFK activity as a function of ADP production. A luminescence-based assay for T. brucei PFK activity has been developed which uses luciferase to detect production of ADP. Traditional luciferase-based nucleotide detection reagents rely on ATP production as a direct substrate for the luciferase reaction; however, PFK catalyzes the transfer of a phosphate from ATP to F6P, resulting in the net depletion of ATP. To directly measure the ADP product of the PFK reaction, we used the ADP-Glo detection kit (Promega), which utilizes two separate reactions to 1) deplete all remaining uncatalyzed ATP and 2) convert all remaining ADP to ATP, which is then detected through a traditional luciferase-coupled reaction. Compounds were screened as a concentration-titration series that ranged from 57 uM to 0.7 nM.
NCGC Assay Protocol Summary: Substrate buffer was dispensed into white, solid 1536-well plates at 3uL/well in 0.1M triethanolamine (TEA) buffer, pH 8.0, containing final concentrations of 5 mM MgCl2, 0.01% Tween20, 0.5 mM fructose-6-phosphate (F6P) and 0.1mM ATP. Then, 23 nL of compounds or DMSO were delivered to each well using a pin tool. One uL T. brucei PFK (0.1M TEA, 0.01% Tween20, 0.1% bovine serum albumin (BSA) and 1.25nM PFK, final concentrations) was then dispensed, and plates were incubated at room temperature for 45 min. The luminescent detection reagent, ADP-Glo (Promega), was then added in two steps: the first reagent, ADP-Glo (which converts remaining uncatalyzed ATP), was added at 2.5uL/well and incubated for ten minutes at room temperature, and the second component, Kinase Detection reagent (which converts ADP to ATP as a substrate for luciferase-based luminescence), was added immediately after at 5uL/well, followed by one final ten minute room temperature incubation. The plates were measured on a ViewLux plate reader for luminescent signal using a clear filter with a one second exposure. The %Activity was determined from the corrected luminescence values. As no specific T. brucei PFK inhibitors have been identified in the literature, 1x (1.25nM) and 0x PFK enzyme controls (untreated) were included to normalize %Activity of identified inhibitors; 0x enzyme values corresponded to 100%Activity (full inhibition), while 1x PFK enzyme values were used to normalize 0%Activity (no inhibition). Concentration-response curves were fitted to the signals arising from the resulting luminescence. […]
Consider `CCCCCC(C)N` (stereo not given), for which the call was inactive.

With `C=CCNC(N)=S`, the compound was classed as inactive.

Take `O=c1[nH]cnc2nc[nH]c12`: the outcome was inactive. As to `CCN(CC)CCc1nc(-c2ccccc2)no1`, the result was inactive.

With `C[N+](C)(C)CC[N+]1(C)Cc2c(Cl)c(Cl)c(Cl)c(Cl)c2C1`, the result was inactive. As to `CN1C[C@@H]2C[C@H]1CN2c1cc2c(cc1F)c(=O)c(C(=O)O)cn2C1CC1`, the call was inactive.

On to `CNCc1ccccc1`, for which the result was inactive. For the compound `CN1CCCN=C1COC(=O)C(O)(c1ccccc1)C1CCCCC1` (stereo not given), the compound was called inactive. As for `CC(CN(C)C)C(C)(O)Cc1ccc(Cl)cc1` (stereo not given), the call was inactive. Turning to `CNc1c2c(nn1C)CCCC2`, the result was inactive.

As to `CCN(CC)C(=O)c1cccc(C)c1`, the compound was called inactive. With `O=C1c2ccccc2C(=O)C1c1ccc(Br)cc1`, the result was inactive. In the case of `NC(=O)c1ccc([N+](=O)[O-])cc1Cl` it was “inactive”; in that of `NC(=O)CCCCC1CCSS1` (stereo not given), “inactive”. For the compound `NS(=O)(=O)c1cc(-c2nn[nH]n2)c(NCc2cccs2)cc1Cl`, the call was inactive.

As for `O=C(NCCCN1CCOCC1)c1ccc(Cl)cc1`, the outcome was inactive.

Turning to `O=C(O)c1ccc[n+]([O-])c1`, the compound was classed as inactive. Take `CC(N)CCCC(C)(C)O` (stereo not given): the call was inactive.

As for `O=C(c1ccccc1)C(O)c1ccccc1` (stereo not given), the compound was called inactive. On to `Nc1ccc(C(=O)Oc2ccccc2)c(O)c1`, for which the outcome was inactive. In the case of `CCN(CC)S(=O)(=O)c1ccc(C(=O)O)cc1` it was “inactive”; in that of `Cc1c(C)c2c(c(C)c1OC(=O)c1cccnc1)CC[C@@](C)(CCC[C@H](C)CCC[C@H](C)CCCC(C)C)O2`, “inactive”; in that of `CCc1nnc(NS(=O)(=O)c2ccc(N)cc2)s1`, “inactive”. As for `CC(O)CCCCn1c(=O)c2c(ncn2C)n(C)c1=O` (stereo not given), the compound was classed as inactive. Regarding `CCN1CC(CCN2CCOCC2)C(c2ccccc2)(c2ccccc2)C1=O` (stereo not given), the compound was called inactive. The value for `O=C1c2cccc(O)c2C(=O)c2c(O)cccc21` was “inactive”; that for `CC(CSC(=O)c1ccccc1)C(=O)N1C[C@@H](Sc2ccccc2)C[C@H]1C(=O)O` (stereo not given in full) was “inactive”; that for `Cc1cc(=O)[nH]c(=S)[nH]1` was “inactive”. Consider `OCc1ccc(Cl)cc1Cl`, for which the outcome was inactive. On to `CC(=O)N[C@@H](Cc1ccc(O)cc1)C(=O)O`, for which the call was inactive.

Take `Cc1c(C(=O)NCCO)[n+](=O)c2ccccc2n1[O-]`: the compound was classed as inactive. As for `CC(C)c1cc2c(cc1S(=O)(=O)O)[C@@]1(C)CCC[C@@](C)(C(=O)O)[C@@H]1CC2`, the result was inactive.

Turning to `COc1ccc(C(=O)N2CCN(CC(=O)N3CCOCC3)CC2)cc1`, the outcome was inactive. Regarding `O=c1[nH]c2cc(C(F)(F)F)c(N3CCOCC3)cc2n(CP(=O)(O)O)c1=O`, the result was inactive. For the compound `CC(=O)N(CC(O)CO)c1c(I)c(C(=O)NCC(O)CO)c(I)c(C(=O)NCC(O)CO)c1I` (stereo not given), the result was inactive. Regarding `Cc1ccccc1N=Nc1ccc(N=Nc2c(O)ccc3ccccc23)c(C)c1`, the call was inactive. Regarding `O=C(O)Cn1c(C(=O)Nc2nc(-c3ccccc3Cl)cs2)cc2ccccc21`, the compound was called inactive. For `CC(=O)Nc1cccc(O)c1`, the result was inactive. Turning to `Cc1ccsc1C(=CCCN1CCC[C@@H](C(=O)O)C1)c1sccc1C`, the outcome was inactive. Consider `Cc1cccc(C)c1NC(=O)CC12CCCN1CCC2`, for which the compound was classed as inactive.

The values above are taken from PubChem BioAssay (NCATS).
